Screening data (PubChem BioAssay)
PNC inhibitor – perinucleolar compartment assembly inhibition; activity change (PNC), negative = inhibition, % at 10 µM; AID 2417; 140,000 compounds, 3.1% hits; PC3M PTB-GFP, PNC prevalence imaging, 16 h; hits give low values;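 active means readout at or below -70, meaning at least 70% loss of cells showing the perinucleolar compartment, a nuclear body marking cancer cells; inconclusive means readout between -30 and a set limit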
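Read-out is percentage of cells bearing a perinucleolar compartment, from automated 20x imaging of fixed, Hoechst-stained PC3M PTB-GFP cells. Cells were seeded 4 h, then exposed 16 h to compound (23 nl of library stock) in duplicate plates.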
HPGD inh – HPGD (human) dehydrogenase inhibition | purified HPGD, NADH fluorescence kinetic, PGE2 substrate | Potency, µM, most hits filed as inhibitors | AID 894 | P15428 | 150,000 compounds, 4.3% hits
Target sequence (P15428 whole entry, looked up): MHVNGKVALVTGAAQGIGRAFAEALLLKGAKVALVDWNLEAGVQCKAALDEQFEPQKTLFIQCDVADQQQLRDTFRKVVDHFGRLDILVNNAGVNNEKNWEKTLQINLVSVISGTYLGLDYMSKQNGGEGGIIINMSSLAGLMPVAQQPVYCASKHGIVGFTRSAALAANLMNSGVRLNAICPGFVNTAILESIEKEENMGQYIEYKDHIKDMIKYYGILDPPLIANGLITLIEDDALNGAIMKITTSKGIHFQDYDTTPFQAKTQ
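NADH formation kinetics: reaction with 30 uM PGE2 and 1 mM NAD+ (final), 20 nM enzyme, Tris-HCl pH 8 with Tween 20, after 15 min compound preincubation at room temperature. Fluorescence change, last versus first of five reads.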
LMNA splice mod – modulators of lamin A splicing; HeLa LMNA splicing GFP/RFP minigene ratio, 48 h; Potency, µM (series often up to 46.1 µM), most hits filed as inhibitors; 200,000 compounds, 0.01% hits; AID 1487; active means well fitted inhibition curve with a large enough effect in the signal ratio, with a control signal flat, not every such curve was filed as active; inconclusive means small, poorly fitted or top-dose-only effect, or effect the other way, or a change in a side signal; the % refers to the signal ratio
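S3 HeLa stable clones carrying a lamin A-EGFP splicing minigene plus DsRed2 were seeded at 600 cells/well in Opti-MEM with 2% FBS, pin-dosed and incubated 48 h at 37°C. Acumen cytometry (488 nm) gave the GFP/RFP total-intensity ratio.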
ALDH1A1 inh – ALDH1A1 (human) enzyme inhibition. P00352. Purified ALDH1A1, NADH fluorescence, propionaldehyde substrate. Potency, µM (series often up to 75.3 µM), usual class: inhibitors. 220,000 compounds, 7.3% hits
ALOX12 inhib – inhibitors of human 12-lipoxygenase (ALOX12) | 150,000 compounds, 0.12% hits | Potency, µM (top dose mostly 57.1 µM), most hits filed as inhibitors | AID 1452 | purified 12-hLO, xylenol orange hydroperoxide absorbance; active means well fitted inhibition curve with a large enough effect; inconclusive means small, poorly fitted or top-dose-only effect; further: nearly all actives have a fitted effect of over 55% in size
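Purified human 12hLO (150 nM), preincubated 15 min with compound, then 40 uM arachidonic acid for 30 min, room temperature, Hepes pH 7.0 with 0.01% Triton X-100. Hydroperoxide detected by ferrous iron/xylenol orange; 573/405 nm absorbance ratio gives reaction progress.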
Large screens that a line does not name were inactive; ! = a repeat was not active. Only some compounds are listed: those with a hit (about 10% of all), similar ones and a draw of the others. Unless noted, the call rests on the fitted dose curve; in most records, active means well fitted inhibition curve with a large enough effect (not every such curve was filed as active); inconclusive means small, poorly fitted or top-dose-only effect, or another doubt; inactive means no such curve, though single readings can be large or run the other way.

CC(C)Oc1cc(O)c2c(c1)OCC=C2CCC(=O)O	none (no result: PNC inhibitor, LMNA splice mod)
O=C(N/C(=C\c1cn(-c2ccccc2)nc1-c1ccc(Cl)cc1)C(=O)N1CCOCC1)c1ccccc1	PNC inhibitor inconclusive
CC1CN(CC(=O)Nc2cc(S(=O)(=O)N3CCCC3)ccc2Cl)CC(C)O1 (stereo unspecified)	LMNA splice mod inconclusive (no result: PNC inhibitor, HPGD inh, ALOX12 inhib)
O=c1c(Br)c(Br)cnn1-c1ccccc1	LMNA splice mod inconclusive, ALDH1A1 inh 7.08µM (no result: PNC inhibitor, HPGD inh, ALOX12 inhib)
CSC1=C(C#N)C(c2ccccc2Cl)C(C(C)=O)=C(C)N1 (stereo unspecified)	ALDH1A1 inh inconclusive
CCOC(=S)SCC(=O)N1CCc2cc(OC)ccc2C1C1C(=O)CCCC1=O (stereo unspecified)	PNC inhibitor -99, LMNA splice mod inconclusive
CCOCCCNC(=S)N1CCN(CC)CC1	none (no result: PNC inhibitor, HPGD inh, ALOX12 inhib)
Fc1cccc(CN2CCN(c3ncccn3)CC2)c1	ALDH1A1 inh 12.6µM
CCN(CC)C(=O)C1CCN(Cc2ccc(Br)cc2)CC1	ALDH1A1 inh inconclusive
CSC1=C(C#N)C(c2ccccc2)C(C(C)=O)=C(C)N1 (stereo unspecified)	LMNA splice mod inconclusive (no result: PNC inhibitor, HPGD inh, ALOX12 inhib)
C[Si](C)(c1ccc(C(=O)O)cc1)c1ccc(C(=O)O)cc1	HPGD inh 0.2µM (no result: PNC inhibitor, LMNA splice mod)
C=CCSSSCC=C	HPGD inh 28µM, LMNA splice mod inconclusive, ALDH1A1 inh 13µM (no result: PNC inhibitor)
CC(C(=O)NC1CCCc2ccccc21)N1CCN(c2ccc(F)cc2)CC1 (stereo unspecified)	none (no result: HPGD inh)
Cc1ccc(C(=O)CN(Cc2ccccc2)C2=NCCS2)cc1	PNC inhibitor inconclusive, ALDH1A1 inh 20µM
Cc1ccc(C)c(S(=O)(=O)Nc2ccc(C(N)=O)cc2)c1	ALDH1A1 inh inconclusive (no result: PNC inhibitor, HPGD inh, ALOX12 inhib)
Fc1ccccc1-c1nc(-c2ccccc2)oc1NC1CCCCC1	none (no result: PNC inhibitor, LMNA splice mod)
C=CCOC(=O)N[C@@H](c1cccs1)C(C(C)=O)C(C)=O	none (no result: PNC inhibitor, LMNA splice mod, ALOX12 inhib)
O=C(c1cn(-c2ccccc2)nc1-c1ccc(F)cc1)N1CCOCC1	ALDH1A1 inh inconclusive
O=C(COCc1cc(-c2cccs2)on1)Nc1cccc(Cl)c1Cl	none (no result: PNC inhibitor, HPGD inh, ALDH1A1 inh, ALOX12 inhib)
O=C(CSc1nc2sc3c(c2c(=O)n1-c1ccccc1)CCCC3)NCc1ccco1	ALDH1A1 inh inconclusive
Nc1cc(N)nc(SCCOc2ccccc2F)n1	PNC inhibitor inconclusive
O=S(=O)(c1ccccc1)c1nc(-c2ccccc2)oc1NCc1cccnc1	PNC inhibitor inconclusive, ALDH1A1 inh 25.1µM
Cn1c(SCC(=O)Nc2ccccc2)nnc1-c1ccccc1	none (no result: PNC inhibitor, HPGD inh, ALDH1A1 inh, ALOX12 inhib)
O=C(c1ccc(Cl)c([N+](=O)[O-])c1)N(c1ccccn1)c1ccccn1	PNC inhibitor inconclusive
O=C(Nc1ccc(C(=O)N2CCOCC2)cc1)c1cccs1	HPGD inh 14µM
COCCNC(=O)[C@H](C)[C@H]1C[C@]1(C)[C@H](NC(=O)OCc1ccccc1)c1ccccc1	ALDH1A1 inh 28µM!
CC(C(=O)Nc1ccccc1-c1ccccc1)N1CCN(Cc2ccccc2)CC1 (stereo unspecified)	ALDH1A1 inh 14µM (no result: PNC inhibitor, HPGD inh, ALOX12 inhib)
O=[N+]([O-])O[C@H]1CO[C@H]2[C@@H]1OC[C@H]2O	none (no result: PNC inhibitor, LMNA splice mod)
Cc1ccc(CNC(=O)CCS(=O)(=O)c2cc(Br)cc3c2N(C(=O)C2CC2)CC3)o1	PNC inhibitor inconclusive, HPGD inh inconclusive, ALDH1A1 inh 10µM
COc1ccc(NC(=S)Nc2ccc(OC)cc2OC)c(OC)c1	HPGD inh 25µM, ALDH1A1 inh 20µM
COc1ccc(C(=O)CSc2nn3c(=O)c(C(C)(C)C)nnc3s2)cc1	PNC inhibitor inconclusive, LMNA splice mod inconclusive, ALDH1A1 inh 0.4µM
CCOC(=O)/C=C/C(=O)Nc1ccc(S(=O)(=O)N(C)c2ccccc2)cc1	ALDH1A1 inh 25µM (no result: PNC inhibitor, HPGD inh, LMNA splice mod, ALOX12 inhib)
O=C(c1cn(-c2ccccc2)nc1-c1ccc(Br)cc1)N1CCOCC1	PNC inhibitor -114
Cc1ccc(C(=O)c2nocc2C(=O)c2cccs2)cc1	HPGD inh 22.4µM, ALDH1A1 inh 3.16µM
O=C(CN(Cc1ccccc1)C1=NCCS1)c1ccccc1	none
O=C(NC(=S)Nc1nc(-c2cccc([N+](=O)[O-])c2)cs1)c1ccccc1Cl	none (no result: PNC inhibitor, HPGD inh, LMNA splice mod, ALOX12 inhib)
O=C(O)c1ccc(B(O)O)cc1	none (no result: PNC inhibitor, LMNA splice mod)
NNC(=O)c1sccc1OCc1ccc(F)cc1	ALDH1A1 inh 10µM (no result: PNC inhibitor, HPGD inh, ALOX12 inhib)
COc1ccccc1Nc1nc(N)nc(CN2CCC(Cc3ccccc3)CC2)n1	PNC inhibitor inconclusive, HPGD inh inconclusive, ALDH1A1 inh 13µM
